Measurements published in PubChem BioAssay (EPA / NIEHS).
Where “and” joins values, the source holds several entries; their conditions need not be identical. Identical values can stand only once. Records with an inconclusive call do not appear. Where a structure was tested more than once in an assay, its records may differ in their call. Calls of active or inactive are those of the source. How the source made its calls, unless noted: active means hit-call score of the fitted dose curve at least 0.9, where 1 is the maximum; inconclusive means response in the unintended direction; inactive means score below 0.9.

What was measured:
[1] = ATG_VDRE_CIS: Attagene CIS-FACTORIAL HepG2 Assay for human Vitamin D Receptor Element (VDRE) (AID 2282968; active means hit-call score of the fitted dose curve at least 0.9, where 1 is the maximum; inactive means score below 0.9); details: HepG2 VDRE cis-reporter transcription, actives raise or lower the signal
Summary of the method: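 Compounds were applied for 24 h to HepG2 cells transfected with promoter-regulated reporter units. Total RNA was reverse-transcribed, and reporter amplicons were fluorescently labelled and sized by capillary electrophoresis.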

[2] = molecular target: Glucocorticoid receptor (Homo sapiens) (UniProt P04150); experiment: ATG_GR_TRANS: Attagene TRANS-FACTORIAL HepG2 Assay for human Glucocorticoid Receptor (GR) (AID 2282978); details: HepG2 Attagene TRANS GR reporter, mRNA transcription;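 further: activators score as hits since higher reporter transcript over DMSO is fitted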
Chain of Glucocorticoid receptor (Homo sapiens) (P04150 whole entry, looked up, the tested form may be a part): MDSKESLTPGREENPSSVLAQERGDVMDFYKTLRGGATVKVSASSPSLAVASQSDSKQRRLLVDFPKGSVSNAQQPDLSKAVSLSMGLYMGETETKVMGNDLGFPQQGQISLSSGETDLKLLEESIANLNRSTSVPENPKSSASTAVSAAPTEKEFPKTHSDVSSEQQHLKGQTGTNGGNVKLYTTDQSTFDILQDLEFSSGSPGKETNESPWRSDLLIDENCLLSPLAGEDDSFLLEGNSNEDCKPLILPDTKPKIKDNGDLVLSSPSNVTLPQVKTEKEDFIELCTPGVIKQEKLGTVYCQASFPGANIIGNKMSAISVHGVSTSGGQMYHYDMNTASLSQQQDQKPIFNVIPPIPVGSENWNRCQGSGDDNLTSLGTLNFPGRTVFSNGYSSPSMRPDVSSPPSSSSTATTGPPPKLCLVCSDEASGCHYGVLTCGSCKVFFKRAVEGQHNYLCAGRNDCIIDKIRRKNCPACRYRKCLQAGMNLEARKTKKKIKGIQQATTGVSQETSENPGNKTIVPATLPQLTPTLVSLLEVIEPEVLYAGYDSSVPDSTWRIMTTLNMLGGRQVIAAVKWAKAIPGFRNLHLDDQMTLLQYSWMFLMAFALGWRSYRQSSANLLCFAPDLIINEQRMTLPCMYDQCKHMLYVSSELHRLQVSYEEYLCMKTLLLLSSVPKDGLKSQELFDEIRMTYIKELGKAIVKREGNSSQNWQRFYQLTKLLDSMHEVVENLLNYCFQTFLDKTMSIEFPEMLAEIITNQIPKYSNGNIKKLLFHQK
Summary of the method: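 Exogenous NR-GAL4 fusion activity was assessed through induced GAL4-UAS reporter transcripts in transfected human HepG2 cells, quantified after 24 h by RT-PCR and fluorescent capillary electrophoresis with DMSO as baseline.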

[3] = molecular target: Bile acid receptor (Homo sapiens) (UniProt Q96RI1); experiment: ATG_FXR_TRANS: Attagene TRANS-FACTORIAL HepG2 Assay for Farnesoid X Receptor (FXR) (AID 2282979); details: HepG2 Attagene TRANS FXR-GAL4 reporter transcription;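 further: hits raise reporter mRNA above DMSO so AC50 marks FXR activation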
Summary of the method: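 Read-out: fluorescent reporter transcripts quantified by capillary electrophoresis after RT-PCR of total RNA. Source cells were HepG2 transiently carrying chimeric NR-GAL4 plus GAL4-UAS reporter units, dosed 24 h. Activity fitted upward relative to DMSO baseline.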

[4] = ATG_M_32_TRANS: Attagene TRANS-FACTORIAL HepG2 Assay for M32 Transcription Factor (Internal Marker) (AID 2282984); details: HepG2 Attagene TRANS M32 internal marker reporter;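 further: transcript level of a background control reporter unit measured by RT-PCR and capillary electrophoresis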
Summary of the method: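 Internal-marker readout from a multiplexed transcription reporter panel. HepG2 cells were transfected with GAL4-UAS reporter units, treated 24 hours, and reporter transcript levels determined by fluorescence after RT-PCR and capillary separation.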

[5] = molecular target: Transcriptional activator Myb (Homo sapiens) (UniProt P10242); experiment: ATG_Myb_CIS: Attagene CIS-FACTORIAL HepG2 Assay for human Myeloblastosis (Myb) Proto-Oncogene Transcription Factor (AID 2282986; active means hit-call score of the fitted dose curve at least 0.9, where 1 is the maximum; inactive means score below 0.9); details: HepG2 Attagene CIS-FACTORIAL Myb reporter transcription; actives raise or lower the signal
Chain of Transcriptional activator Myb (Homo sapiens) (P10242 whole entry, looked up): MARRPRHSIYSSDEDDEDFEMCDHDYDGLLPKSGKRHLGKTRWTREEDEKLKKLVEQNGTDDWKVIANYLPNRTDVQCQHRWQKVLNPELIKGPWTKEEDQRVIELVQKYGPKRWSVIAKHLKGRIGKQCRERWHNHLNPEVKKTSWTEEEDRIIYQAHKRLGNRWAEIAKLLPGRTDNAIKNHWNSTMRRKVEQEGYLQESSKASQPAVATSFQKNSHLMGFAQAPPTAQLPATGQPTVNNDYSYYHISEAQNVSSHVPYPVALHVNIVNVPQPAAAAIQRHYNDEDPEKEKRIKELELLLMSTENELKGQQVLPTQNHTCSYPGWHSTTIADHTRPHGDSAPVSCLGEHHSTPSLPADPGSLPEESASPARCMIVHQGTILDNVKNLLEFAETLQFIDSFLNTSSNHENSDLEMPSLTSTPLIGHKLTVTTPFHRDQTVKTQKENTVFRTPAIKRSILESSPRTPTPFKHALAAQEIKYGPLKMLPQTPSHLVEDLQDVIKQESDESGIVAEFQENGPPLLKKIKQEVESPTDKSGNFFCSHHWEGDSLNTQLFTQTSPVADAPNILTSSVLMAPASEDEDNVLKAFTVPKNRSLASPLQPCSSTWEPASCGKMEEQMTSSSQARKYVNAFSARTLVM
Summary of the method: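 In this HepG2 transient-transfection format, cis-regulated reporter mRNA is quantified 24 h post-dosing by RT-PCR with capillary electrophoresis, fitted bidirectionally to DMSO baseline.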

[6] = molecular target: Nuclear respiratory factor 1 (Homo sapiens) (UniProt Q16656); experiment: ATG_NRF1_CIS: Attagene CIS-FACTORIAL HepG2 Assay for human Nuclear Respiratory Factor 1 (NRF1) Orphan Gene (AID 2282987; active means hit-call score of the fitted dose curve at least 0.9, where 1 is the maximum; inactive means score below 0.9); details: HepG2 NRF1 cis-element reporter, Attagene multiplex; actives raise or lower the signal
Chain of Nuclear respiratory factor 1 (Homo sapiens) (Q16656 whole entry, looked up): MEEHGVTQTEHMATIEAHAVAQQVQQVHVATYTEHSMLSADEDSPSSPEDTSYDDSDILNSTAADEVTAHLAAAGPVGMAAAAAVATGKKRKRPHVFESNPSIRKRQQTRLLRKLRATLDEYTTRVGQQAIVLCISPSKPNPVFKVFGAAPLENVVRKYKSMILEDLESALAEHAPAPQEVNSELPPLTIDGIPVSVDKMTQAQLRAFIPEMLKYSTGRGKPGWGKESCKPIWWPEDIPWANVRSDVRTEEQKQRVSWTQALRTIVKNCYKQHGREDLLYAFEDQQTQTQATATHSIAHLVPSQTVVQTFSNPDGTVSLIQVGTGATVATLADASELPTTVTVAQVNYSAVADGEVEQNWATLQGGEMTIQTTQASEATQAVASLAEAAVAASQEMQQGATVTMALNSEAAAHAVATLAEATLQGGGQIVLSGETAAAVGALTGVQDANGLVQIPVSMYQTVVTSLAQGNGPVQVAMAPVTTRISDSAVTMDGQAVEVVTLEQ
Summary of the method: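 Using DMSO as baseline, gain- or loss-of-signal was fitted for reporter mRNA levels in HepG2 cells transiently transfected with cis-regulated reporter units. Samples were taken 24 h after dosing and read by RT-PCR with capillary electrophoresis.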

[7] = ATG_NFI_CIS: Attagene CIS-FACTORIAL HepG2 Assay for human Nuclear Factor I (NFI) (AID 2282989; active means hit-call score of the fitted dose curve at least 0.9, where 1 is the maximum; inactive means score below 0.9); details: HepG2 cis-regulatory reporter, NFI response element transcription; actives raise or lower the signal
Summary of the method: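 Reporter transcripts were measured by RT-PCR with fluorescent primer extension and capillary electrophoresis 24 h post-treatment. HepG2 cells carried transiently transfected cis-regulated reporter constructs reporting endogenous factor activity; gain or loss fitted against DMSO baseline.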

[8] = molecular target: X-box-binding protein 1 (Homo sapiens) (UniProt P17861); experiment: ATG_Xbp1_CIS: Attagene CIS-FACTORIAL HepG2 Assay for human X-box Binding Protein 1 (XBP1) (AID 2282972; active means hit-call score of the fitted dose curve at least 0.9, where 1 is the maximum; inactive means score below 0.9); details: HepG2 XBP1 cis-element reporter, Attagene multiplex; actives raise or lower the signal
Chain of X-box-binding protein 1 (Homo sapiens) (P17861 whole entry, looked up, the tested form may be a part): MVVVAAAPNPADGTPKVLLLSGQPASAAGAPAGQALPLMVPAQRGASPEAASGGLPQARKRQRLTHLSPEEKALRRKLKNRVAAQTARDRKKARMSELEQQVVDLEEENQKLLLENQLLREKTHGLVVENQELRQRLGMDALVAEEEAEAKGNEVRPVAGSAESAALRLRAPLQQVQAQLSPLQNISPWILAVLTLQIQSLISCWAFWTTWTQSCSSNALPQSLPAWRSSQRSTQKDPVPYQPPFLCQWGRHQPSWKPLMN
Summary of the method: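 Read-out: fluorescent reporter mRNA fragments resolved by capillary electrophoresis after RT-PCR. Human HepG2 liver cells carried transfected cis-promoter reporter units and were exposed to chemicals for 24 hours. Gain or loss of signal fitted relative to DMSO baseline.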

[9] = ATG_M_19_TRANS: Attagene TRANS-FACTORIAL HepG2 Assay for M19 Transcription Factor (Internal Marker) (AID 2282974); details: HepG2 Attagene TRANS-FACTORIAL M19 internal marker reporter
Summary of the method: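 Using RT-PCR and capillary electrophoresis, reporter mRNA from transiently transfected human HepG2 cells was quantified following 24 h exposure; activity was fitted in the positive direction against DMSO.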

[10] = molecular target: Estrogen-related receptor gamma (Homo sapiens) (UniProt P62508); experiment: ATG_ERRg_TRANS: Attagene TRANS-FACTORIAL HepG2 Assay for human Estrogen-Related Receptor gamma (ERRg) (AID 2282977); details: HepG2 Attagene TRANS reporter, ERRg transactivation;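 further: hits increase reporter signal over DMSO so potencies reflect activators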
Summary of the method: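 Exogenous NR-Gal4 chimera activity measured as reporter transcript induction after 24 h in transiently transfected HepG2 cells. RNA reverse-transcribed, PCR-amplified, 6-FAM-labelled and resolved by capillary electrophoresis; increase over DMSO baseline.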

[11] = ATG_M_06_TRANS: Attagene TRANS-FACTORIAL HepG2 Assay for M06 Transcription Factor (Internal Marker) (AID 2282983); details: HepG2 Attagene TRANS M06 internal marker reporter
Summary of the method: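 Read-out: fluorescent reporter cDNA fragments resolved by capillary electrophoresis after RT-PCR and HpaI cut. Source cells were HepG2 carrying transfected multi-reporter GAL4 constructs, dosed 24 h. Increase over DMSO control analysed.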

[12] = molecular target: Nuclear receptor subfamily 1 group I member 3 (Homo sapiens) (UniProt Q14994); experiment: ATG_CAR_TRANS: Attagene TRANS-FACTORIAL HepG2 Assay for human Constitutive Androstane Receptor (CAR) (AID 2282969); details: HepG2 Attagene TRANS-FACTORIAL CAR reporter;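 further: activators raise reporter mRNA above DMSO so AC50 marks induction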
Summary of the method: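 Transiently transfected HepG2, multiplex TRANS reporters (CAR-Gal4 chimera driving GAL4-UAS reporter). 24 h dosing. Readout: reporter transcript by RT-PCR + capillary electrophoresis, fluorescence intensity; positive direction vs DMSO.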

[13] = molecular target: Estrogen receptor (Homo sapiens) (UniProt P03372); experiment: ATG_ERa_TRANS: Attagene TRANS-FACTORIAL HepG2 Assay for human Estrogen Receptor alpha (ERa) (AID 2282970); details: HepG2 Attagene TRANS ERa GAL4 reporter, mRNA
Chain of Estrogen receptor (Homo sapiens) (P03372 whole entry, looked up, the tested form may be a part): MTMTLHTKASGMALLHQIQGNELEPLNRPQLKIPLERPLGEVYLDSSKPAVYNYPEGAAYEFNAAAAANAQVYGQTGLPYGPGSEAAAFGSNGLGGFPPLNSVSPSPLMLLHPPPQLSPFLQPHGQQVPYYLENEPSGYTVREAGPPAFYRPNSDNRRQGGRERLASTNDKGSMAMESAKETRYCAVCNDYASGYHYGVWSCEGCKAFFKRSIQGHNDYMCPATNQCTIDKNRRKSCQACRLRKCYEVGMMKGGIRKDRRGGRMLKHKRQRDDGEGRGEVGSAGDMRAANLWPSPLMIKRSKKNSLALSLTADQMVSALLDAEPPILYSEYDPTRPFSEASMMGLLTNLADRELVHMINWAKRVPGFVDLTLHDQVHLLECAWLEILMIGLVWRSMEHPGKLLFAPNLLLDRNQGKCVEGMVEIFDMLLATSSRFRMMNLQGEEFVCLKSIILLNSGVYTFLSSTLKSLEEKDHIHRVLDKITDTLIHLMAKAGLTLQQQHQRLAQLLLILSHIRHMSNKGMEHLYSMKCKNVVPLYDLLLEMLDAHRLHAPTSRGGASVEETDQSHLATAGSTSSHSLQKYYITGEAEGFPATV
Summary of the method: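 Reporter mRNA induction after 24 hours, detected by fluorescent RT-PCR and capillary electrophoresis, gives the read-out. Cells are HepG2 transiently transfected with GAL4-UAS reporter transcription units responding to chimeric NR-Gal4. Activity is taken as gain of signal over DMSO baseline.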

[14] = ATG_GAL4_TRANS: Attagene TRANS-FACTORIAL HepG2 Assay for GAL4 (Internal Marker) (AID 2282976); details: HepG2 Attagene TRANS GAL4 internal marker reporter
Summary of the method: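 RT-PCR/capillary electrophoresis readout of reporter mRNA. HepG2, transient MRTU transfection (GAL4-UAS reporters), 24 h compound exposure. Background-control endpoint, positive direction vs DMSO baseline.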

[15] = molecular target: Oxysterols receptor LXR-alpha (Homo sapiens) (UniProt Q13133); experiment: ATG_LXRa_TRANS: Attagene TRANS-FACTORIAL HepG2 Assay for human Liver X Receptor alpha (LXRa) (AID 2282980); details: HepG2 Attagene TRANS reporter, LXRa transactivation
Chain of Oxysterols receptor LXR-alpha (Homo sapiens) (Q13133 whole entry, looked up, the tested form may be a part): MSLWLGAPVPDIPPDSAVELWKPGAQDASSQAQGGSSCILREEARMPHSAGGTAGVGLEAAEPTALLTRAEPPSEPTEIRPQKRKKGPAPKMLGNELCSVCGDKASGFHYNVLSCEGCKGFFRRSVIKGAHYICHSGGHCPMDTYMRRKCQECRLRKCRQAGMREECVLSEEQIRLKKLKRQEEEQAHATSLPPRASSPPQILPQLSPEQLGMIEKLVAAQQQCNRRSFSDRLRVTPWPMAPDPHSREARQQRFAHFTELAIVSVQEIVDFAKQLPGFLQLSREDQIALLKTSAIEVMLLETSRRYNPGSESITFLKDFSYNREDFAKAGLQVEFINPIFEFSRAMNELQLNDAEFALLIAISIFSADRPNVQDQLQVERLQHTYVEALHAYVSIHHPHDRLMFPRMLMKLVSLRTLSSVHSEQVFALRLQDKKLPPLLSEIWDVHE
Summary of the method: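 Read-out: reporter transcript levels by RT-PCR plus capillary electrophoresis, fluorescence intensity. Transiently transfected HepG2, exogenous NR-GAL4 chimera, GAL4-UAS reporters; 24 h compound exposure. Activity = increase over DMSO negative control.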

[16] = molecular target: Oxysterols receptor LXR-beta (Homo sapiens) (UniProt P55055); experiment: ATG_LXRb_TRANS: Attagene TRANS-FACTORIAL HepG2 Assay for human Liver X Receptor beta (LXRb) (AID 2282981); details: HepG2 Attagene TRANS GAL4-LXRb reporter, mRNA
Summary of the method: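 Multiplexed reporter assay, HepG2, 24 h dosing. Fluorescence of labelled RT-PCR products after capillary electrophoresis gives transcript level; positive fitting direction relative to DMSO.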

[17] = molecular target: Nuclear receptor subfamily 4 group A member 2 (Homo sapiens) (UniProt P43354); experiment: ATG_NURR1_TRANS: Attagene TRANS-FACTORIAL HepG2 Assay for human Nuclear Receptor Related Protein 1 (NURR1) (AID 2282985); details: HepG2 Attagene TRANS reporter, mRNA readout
Chain of Nuclear receptor subfamily 4 group A member 2 (Homo sapiens) (P43354 whole entry, looked up): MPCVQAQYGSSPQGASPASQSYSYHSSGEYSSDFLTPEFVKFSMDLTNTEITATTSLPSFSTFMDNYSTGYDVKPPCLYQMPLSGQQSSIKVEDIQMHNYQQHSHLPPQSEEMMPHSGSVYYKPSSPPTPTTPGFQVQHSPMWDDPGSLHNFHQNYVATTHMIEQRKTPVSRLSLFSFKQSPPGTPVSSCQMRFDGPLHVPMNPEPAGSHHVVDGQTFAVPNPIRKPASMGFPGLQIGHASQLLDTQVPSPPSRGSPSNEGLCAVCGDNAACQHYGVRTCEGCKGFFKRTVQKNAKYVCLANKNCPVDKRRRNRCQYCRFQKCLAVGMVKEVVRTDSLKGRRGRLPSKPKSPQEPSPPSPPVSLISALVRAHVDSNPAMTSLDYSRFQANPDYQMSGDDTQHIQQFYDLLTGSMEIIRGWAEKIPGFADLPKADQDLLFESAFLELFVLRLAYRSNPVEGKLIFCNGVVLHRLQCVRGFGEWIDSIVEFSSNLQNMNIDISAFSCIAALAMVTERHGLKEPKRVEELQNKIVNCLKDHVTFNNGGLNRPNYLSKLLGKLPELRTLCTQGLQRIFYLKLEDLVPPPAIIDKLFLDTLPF
Summary of the method: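 Endpoint: reporter mRNA increase relative to DMSO. HepG2 cells transfected with reporter units, treated 24 h; RNA processed by RT-PCR, labelling, HpaI digestion and capillary electrophoresis.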

[18] = molecular target: Hepatocyte nuclear factor 4-alpha (Homo sapiens) (UniProt P41235); experiment: ATG_HNF4a_TRANS: Attagene TRANS-FACTORIAL HepG2 Assay for human Hepatocyte Nuclear Factor 4 alpha (HNF4a) (AID 2282982); details: HepG2 HNF4a transactivation reporter, mRNA readout
Chain of Hepatocyte nuclear factor 4-alpha (Homo sapiens) (P41235 whole entry, looked up, the tested form may be a part): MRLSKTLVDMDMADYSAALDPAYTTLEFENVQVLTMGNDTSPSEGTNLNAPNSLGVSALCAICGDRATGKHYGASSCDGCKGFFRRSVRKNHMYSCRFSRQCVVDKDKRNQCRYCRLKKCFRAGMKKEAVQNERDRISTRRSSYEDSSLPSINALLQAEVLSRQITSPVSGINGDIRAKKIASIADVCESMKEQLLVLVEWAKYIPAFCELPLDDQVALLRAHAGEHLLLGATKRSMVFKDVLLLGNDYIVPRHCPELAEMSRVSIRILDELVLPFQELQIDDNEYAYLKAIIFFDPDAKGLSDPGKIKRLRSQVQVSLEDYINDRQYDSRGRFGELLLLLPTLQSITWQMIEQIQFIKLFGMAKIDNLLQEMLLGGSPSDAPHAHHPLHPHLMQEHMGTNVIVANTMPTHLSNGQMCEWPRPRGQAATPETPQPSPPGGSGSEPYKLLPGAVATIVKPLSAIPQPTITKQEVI
Summary of the method: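 Endpoint reflects transcriptional activation of a GAL4-UAS reporter by an HNF4a-GAL4 chimera in transfected HepG2 cells, 24 h post-dosing. Fluorescence from RT-PCR products separated by capillary electrophoresis; DMSO baseline.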

[19] = molecular target: Steroid hormone receptor ERR1 (Homo sapiens) (UniProt P11474); experiment: ATG_ERRa_TRANS: Attagene TRANS-FACTORIAL HepG2 Assay for human Estrogen-Related Receptor alpha (ERRa) (AID 2282971); details: HepG2 Attagene TRANS reporter, ERRa transactivation
Chain of Steroid hormone receptor ERR1 (Homo sapiens) (P11474 whole entry, looked up, the tested form may be a part): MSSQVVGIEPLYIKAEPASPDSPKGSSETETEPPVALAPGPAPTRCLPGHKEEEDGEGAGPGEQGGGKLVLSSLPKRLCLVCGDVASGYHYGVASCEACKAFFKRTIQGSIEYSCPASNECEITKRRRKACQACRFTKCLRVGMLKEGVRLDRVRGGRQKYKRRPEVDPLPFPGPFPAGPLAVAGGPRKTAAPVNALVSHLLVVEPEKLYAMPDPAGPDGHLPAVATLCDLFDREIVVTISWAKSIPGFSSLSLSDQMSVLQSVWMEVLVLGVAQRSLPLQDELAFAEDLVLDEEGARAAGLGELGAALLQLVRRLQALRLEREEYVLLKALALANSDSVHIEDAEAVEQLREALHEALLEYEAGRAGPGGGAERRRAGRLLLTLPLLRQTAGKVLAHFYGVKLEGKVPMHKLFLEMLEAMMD
Summary of the method: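 Transfected HepG2, 24 h dosing, ERRa-Gal4 chimera driving GAL4-UAS reporter. Readout: reporter mRNA via RT-PCR plus capillary electrophoresis (fluorescence). Positive direction vs DMSO control.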

Measured: AC50

CCc1ccccc1O
inactive: [2] | [3] | [4] | [5] | [6] | [7]
active: [1] 27.9 µM

CCCCC(CC)C(=O)OCCOCCOCCOCCOC(=O)C(CC)CCCC (stereo not drawn)
active: [1] 27.8 µM
inactive: [8] | [9] | [10] | [11] | [4] | [5] | [6] | [7]

C=CC(C)(CCC=C(C)C)OC(C)=O (stereo not drawn)
not listed: [1] | [6] | [10] | [11] | [18] | [19]
inactive: all other assays above

Oc1ccc(Cc2ccccc2O)cc1
active: [1] 64.5 µM
inactive: [9] | [2] | [3] | [16] | [18] | [4] | [17] | [5] | [7]

Cc1ccccc1OCC(=O)O
inactive: [1] | [8] | [9] | [2] | [3] | [4] | [17] | [7]
active: [5] 164 µM

NC(C(F)(F)F)C(F)(F)F
inactive: [1] | [19] | [8] | [11] | [4] | [17] | [5] | [7]

COc1ccccc1NC(=O)c1cc2ccccc2cc1O
inactive: [10] | [3] | [16] | [18] | [4] | [6]
active: [1] 6.49 µM | [8] 25.8 µM | [5] 121 µM | [7] 30.4 µM

CC(C)(O)C(=O)c1ccccc1
not listed: [1] | [8] | [11] | [14] | [15] | [18]
inactive: all other assays above

CCCCC=O
inactive: [1] | [8] | [14] | [2] | [3] | [11] | [5] | [6] | [7]

O=C1OC(=O)c2cc(-c3ccc4c(c3)C(=O)OC4=O)ccc21
inactive: [12] | [13] | [9] | [14] | [3] | [4] | [17] | [5] | [6] | [7]

CN(CCO)S(=O)(=O)C(F)(F)C(F)(F)C(F)(F)C(F)(F)C(F)(F)C(F)(F)C(F)(F)C(F)(F)F
not listed: [1] | [3] | [4] | [6] | [8] | [9] | [16]
inactive: all other assays above

CCO[Si](C)(C)OCC
not listed: [3] | [11] | [12] | [13] | [14] | [15] | [19]
inactive: all other assays above

CCCCCCCCCCCCCCC
inactive: [1] | [8] | [9] | [2] | [16] | [5] | [6] | [7]

Cc1ccccc1C(OCCN(C)C)c1ccccc1 (stereo not drawn)
active: [8] 124 µM
inactive: [12] | [13] | [19] | [8] | [3] | [15] | [4] | [17] | [5] | [6] | [7]

CC(C)c1c(C(=O)Nc2ccccc2)c(-c2ccccc2)c(-c2ccc(F)cc2)n1CC[C@@H](O)C[C@@H](O)CC(=O)O
active: [1] 14.2 µM and 7.84 µM
inactive: [8] | [2] | [11] | [4] | [5]

CCCCCCCCCCCC[N+](C)(C)CCCCCCCCCCCC
active: [18] 58.1 µM
not listed: [1] | [3] | [9] | [14] | [15] | [17]
inactive: all other assays above

OCC(F)(F)C(F)(F)C(F)(F)C(F)(F)C(F)(F)C(F)(F)C(F)(F)C(F)(F)C(F)(F)C(F)(F)C(F)(F)F
active: [13] 62.3 µM
inactive: [12] | [8] | [2] | [3] | [18] | [4] | [5] | [6] | [7]

CCCCc1ccc2ccccc2c1S(=O)(=O)O
not listed: [1] | [2] | [14] | [15] | [16] | [19]
inactive: all other assays above

O=C(c1ccccc1)c1ccccc1
inactive: [1] | [9] | [2] | [3] | [16] | [4] | [5]

Cc1[nH]nc2c1N=C(c1ccccc1Cl)c1cc([N+](=O)[O-])ccc1N2
active: [6] 1.16 µM | [7] 0.554 µM
not listed: [10] | [12] | [13] | [14] | [18] | [19]
inactive: all other assays above
